# Source: the supplement of paper PMC7411054
# Structures can show the parent of a compound that is named as a salt.
# Key:
# Conditions in all cases: treatment time: 24 h
# A549-ACTB-RAB5A = test: phenotypically active (imaging signature differs from DMSO and reproducible) at any of 0.3-9 uM (binary (1 = active, 0 = inactive)); higher = active
# Procedure, shortened: (§1)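 Cells from fifteen gene-edited reporter lines (A549, HepG2 and WPMY1) were treated for 24 h at 0.3, 1, 3 or 9 µM and imaged live, four wells per condition. Features were normalised per well to solvent control wells. A condition deviated if ≥3 of 4 wells passed the 95th percentile of control Euclidean distances and was reproducible if its median replicate Pearson correlation beat the 95th percentile of non-replicates; phenotypic activity needed both.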
# A549-CANX-COX4 = test: as above
# Procedure, shortened: as §1
# A549-GM130-SQSTM1 = test: as above
# Procedure, shortened: as §1
# A549-TUBA1B-RELA = test: as above
# Procedure, shortened: as §1
# HepG2-ACTB-RAB5A = test: as above
# Procedure, shortened: as §1
# HepG2-CANX-COX4 = test: as above
# Procedure, shortened: as §1
# HepG2-GM130-SQSTM1 = test: as above
# Procedure, shortened: as §1
# HepG2-TUBA1B-RELA = test: as above
# Procedure, shortened: as §1
# WPMY1-ACTB-RAB5A = test: as above
# Procedure, shortened: as §1
# WPMY1-CANX-COX4 = test: as above
# Procedure, shortened: as §1
# WPMY1-GM130-SQSTM1 [1] = test: as above
# Procedure, shortened: as §1
# WPMY1-TUBA1B-RELA = test: as above
# Procedure, shortened: as §1
# A549-TP53BP1-CLTA = test: as above
# Procedure, shortened: as §1
# HepG2-TP53BP1-CLTA = test: as above
# Procedure, shortened: as §1
# WPMY1-TP53BP1-CLTA = test: as above
# Procedure, shortened: as §1
# WPMY1-GM130-SQSTM1 [2] = test: lowest phenotypically active concentration; higher = less potent
# Procedure, shortened: as §1
SMILES,phenotypically active (A549-ACTB-RAB5A),phenotypically active (A549-CANX-COX4),phenotypically active (A549-GM130-SQSTM1),phenotypically active (A549-TUBA1B-RELA),phenotypically active (HepG2-ACTB-RAB5A),phenotypically active (HepG2-CANX-COX4),phenotypically active (HepG2-GM130-SQSTM1),phenotypically active (HepG2-TUBA1B-RELA),phenotypically active (WPMY1-ACTB-RAB5A),phenotypically active (WPMY1-CANX-COX4),phenotypically active (WPMY1-GM130-SQSTM1 [1]),phenotypically active (WPMY1-TUBA1B-RELA),phenotypically active (A549-TP53BP1-CLTA),phenotypically active (HepG2-TP53BP1-CLTA),phenotypically active (WPMY1-TP53BP1-CLTA),lowest phenotypically active concentration (WPMY1-GM130-SQSTM1 [2])
Cc1cnc(NC(=O)C2=C(O)c3ccccc3S(=O)(=O)N2C)s1 [meloxicam],0 (inactive),0 (inactive),0 (inactive),0 (inactive),0 (inactive),0 (inactive),0 (inactive),0 (inactive),0 (inactive),0 (inactive),0 (inactive),0 (inactive),–,–,–,–
C=C[C@H]1CN2CC[C@H]1C[C@H]2[C@H](O)c1ccnc2ccc(OC)cc12 [Quinine dihydrochloride],1 (active),0 (inactive),1 (active),0 (inactive),0 (inactive),0 (inactive),0 (inactive),0 (inactive),0 (inactive),0 (inactive),0 (inactive),0 (inactive),–,–,–,–
O=c1cc(-c2ccc(O)cc2)oc2c(C3O[C@H](CO)[C@@H](O)[C@H](O)[C@H]3O)c(O)cc(O)c12 (some centres not stated) [Vitexin],–,0 (inactive),–,–,0 (inactive),0 (inactive),0 (inactive),0 (inactive),0 (inactive),0 (inactive),0 (inactive),0 (inactive),0 (inactive),0 (inactive),0 (inactive),–
C[C@@H](Oc1cc(-c2cnn(C3CCNCC3)c2)cnc1N)c1c(Cl)ccc(F)c1Cl [Crizotinib],–,1 (active),1 (active),–,1 (active),1 (active),–,1 (active),1 (active),1 (active),1 (active),1 (active),1 (active),1 (active),1 (active),–
CCCc1nc2c(C)cc(-c3nc4ccccc4n3C)cc2n1Cc1ccc(-c2ccccc2C(=O)O)cc1 [telmisartan],–,0 (inactive),–,–,0 (inactive),0 (inactive),0 (inactive),0 (inactive),0 (inactive),0 (inactive),0 (inactive),0 (inactive),0 (inactive),0 (inactive),0 (inactive),–
NCCC(O)(P(=O)(O)O)P(=O)(O)O [pamidronate],–,0 (inactive),–,–,0 (inactive),0 (inactive),0 (inactive),0 (inactive),0 (inactive),0 (inactive),0 (inactive),0 (inactive),0 (inactive),0 (inactive),0 (inactive),–
Cc1ccc(NC(=O)c2ccc(CN3CCN(C)CC3)cc2)cc1Nc1nccc(-c2cccnc2)n1 [Imatinib mesylate],–,1 (active),1 (active),–,1 (active),1 (active),–,1 (active),1 (active),1 (active),1 (active),1 (active),–,–,–,–
NC(=O)c1sc2c([N+](=O)[O-])cc(C(F)(F)F)cc2[n+]1[O-] [Cyclapolin 9],0 (inactive),0 (inactive),0 (inactive),0 (inactive),0 (inactive),0 (inactive),0 (inactive),0 (inactive),0 (inactive),0 (inactive),1 (active),1 (active),0 (inactive),0 (inactive),0 (inactive),9 µM
